{"source": "PubChem BioAssay AID1159577", "about": "(Broad Institute, 2015)", "note": "Hit rate of the full screen: of about 1,300 compounds, about 240 (18%) were called active. About 8% were inconclusive and are not listed. The rule behind the calls is not given here. The list is a sample of the results. Where a call stands in place of a potency, no number is given. Potency and affinity values are given separately.", "data": [{"test": "toxicity to human hepatoma HepG2 cells – cell-based, cherry-picked samples, cytotoxicity control, dose response (AID 1159577)", "conditions": "HepG2 cytotoxicity counterscreen, plate reader; series mostly up to 19.5 µM", "values": [{"compound": "COc1ccc2c3c([nH]c2c1)[C@@H](CO)N(C(=O)C1CCCCC1)CC31CCN(Cc2nccs2)CC1", "outcome": "inactive"}, {"compound": "COc1ccc2c3c([nH]c2c1)[C@H](CO)N(C(=O)C1CCCCC1)CC31CCN(Cc2nccs2)CC1", "outcome": "inactive"}, {"compound": "COc1ccc2c3c(n(C)c2c1)[C@H](CO)N(C(=O)C1CC1)CC31CN(C(=O)C2CCOCC2)C1", "outcome": "inactive"}, {"compound": "COc1ccc2c3c(n(C)c2c1)[C@@H](CO)N(C(=O)C1CC1)CC31CCN(C(=O)Nc2cccc(F)c2)CC1", "outcome": "inactive"}, {"compound": "O=C(C[C@@H]1C[C@H]2c3cc(NS(=O)(=O)c4ccc(F)cc4)ccc3O[C@H]2[C@H](CO)O1)N1CCc2ccccc2C1", "outcome": "inactive"}, {"compound": "COc1cccc(CN2[C@@H](CO)[C@H](c3ccccc3)C23CN(C(=O)C2CCOCC2)C3)c1", "outcome": "inactive"}, {"compound": "CN(C)c1ccc2c(c1)[C@H]1C[C@H](CC(=O)NCc3ccc(Oc4ccccc4)cc3)O[C@H](CO)[C@H]1O2", "outcome": "inactive"}, {"compound": "CCCC(=O)N1CCC2(CC1)CN(S(=O)(=O)c1ccc(C)cc1)[C@@H](CO)c1[nH]c3cc(OC)ccc3c12", "outcome": "inactive"}, {"compound": "C[C@H]1CN([C@@H](C)CO)C(=O)c2c(c3ccccc3n2C)-c2ccccc2CO[C@@H]1CN(C)C(=O)Nc1ccc(-c2ccccc2)cc1", "outcome": "inactive"}, {"compound": "O=C(Nc1ccc(C(F)(F)F)cc1)N1[C@@H]2CNC[C@H]1C2c1ccc(/C=C/c2ccccc2)cc1", "note": "(some centres undefined)", "outcome": "inactive"}, {"compound": "O=S(=O)(Cc1ccccc1)N1[C@H](CO)[C@@H](c2ccccc2)C12CN(CCC(F)(F)F)C2", "outcome": "inactive"}, {"compound": "CC(C)(C)[S@@](=O)N1Cc2cc(C(=O)NCCN3CCCCC3)nc(-c3cccc(-c4cccc(C#N)c4)c3)c2[C@H]1CCO", "outcome": "inactive"}, {"compound": "COc1ccc(C#Cc2ccc3c(c2)[C@H]2[C@H](CCN2C(=O)C2CCC2)[C@@H](CO)N3)cc1", "outcome": "inactive"}, {"compound": "CN(C)CC(=O)N1[C@H](CO)[C@H](c2ccc(C#CC3CCCCC3)cc2)[C@@H]1C#N", "outcome": "inactive"}, {"compound": "C[C@@H]1CN([C@H](C)CO)C(=O)c2cccc(NS(=O)(=O)c3ccccc3)c2O[C@H]1CN(C)Cc1ccc(-c2ccccc2)cc1", "outcome": "inactive"}, {"compound": "O=C(C[C@H]1CC[C@@H]2[C@H](COC[C@@H](O)CN2C(=O)Nc2ccc3c(c2)OCO3)O1)N1CCN(c2ccccc2)CC1", "outcome": "inactive"}, {"compound": "C/C=C/c1ccc([C@@H]2[C@H](CO)N(CC3CC3)C23CN(C(=O)c2ccc4c(c2)OCO4)C3)cc1", "outcome": "inactive"}, {"compound": "N#Cc1ccc(-c2ccc([C@@H]3[C@@H]4CN(C(=O)Nc5ccc6c(c5)OCO6)C[C@H]3N4)cc2)cc1", "outcome": "inactive"}, {"compound": "O=C(c1ccc(F)cc1)N1CC(=O)N2[C@H](CO)[C@@H](c3ccc(/C=C/c4ccccc4)cc3)[C@@H]2C1", "outcome": "inactive"}, {"compound": "CN(C)C(=O)c1cccc(-c2ccc3c(c2)[C@H]2[C@H](CCN2C(=O)C2CC2)[C@@H](CO)N3)c1", "outcome": "inactive"}, {"compound": "C/C=C/c1ccc([C@@H]2[C@H](CO)N(CC3CCCC3)C23CN(C(=O)CC2CC2)C3)cc1", "outcome": "inactive"}, {"compound": "CCC(=O)N1CCC2(CC1)CN(S(=O)(=O)c1ccccc1)[C@@H](CO)c1[nH]c3cc(OC)ccc3c12", "outcome": "inactive"}, {"compound": "N#C[C@@H]1[C@H](c2ccccc2-c2cccc(F)c2)[C@H](CO)N1C(=O)C1CCCC1", "outcome": "inactive"}, {"compound": "C[C@H](CO)N1C[C@H](C)[C@H](CN(C)S(=O)(=O)c2cccs2)OCc2ccccc2-c2c(n(C)c3ccccc23)C1=O", "outcome": "inactive"}, {"compound": "C[C@H]1CN([C@@H](C)CO)C(=O)c2cc(C#Cc3cccc(F)c3)cnc2O[C@@H]1CN(C)C(=O)C1CCCCC1", "outcome": "inactive"}, {"compound": "COc1cccc(C#Cc2cnc3c(c2)C(=O)N([C@@H](C)CO)C[C@H](C)[C@@H](CN(C)C(=O)C2CCCCC2)O3)c1", "outcome": "inactive"}, {"compound": "C[C@@H]1CN([C@H](C)CO)C(=O)c2cc(C#Cc3cccc(F)c3)cnc2O[C@@H]1CN(C)C(=O)C1CCCCC1", "outcome": "inactive"}, {"compound": "C[C@H](CO)N1C[C@H](C)[C@H](CN(C)C(=O)C2CCCCC2)Oc2ncc(C#Cc3cccc(F)c3)cc2C1=O", "outcome": "inactive"}, {"compound": "C[C@@H]1CN([C@H](C)CO)C(=O)c2cc(C#CCc3ccccc3)cnc2O[C@H]1CN(C)C(=O)C1CCC1", "outcome": "inactive"}, {"compound": "COc1cccc(C#Cc2cnc3c(c2)C(=O)N([C@H](C)CO)C[C@H](C)[C@@H](CN(C)C(=O)C2CCCCC2)O3)c1", "outcome": "inactive"}, {"compound": "C[C@@H]1CN([C@@H](C)CO)C(=O)c2cc(C#Cc3ccccc3)cnc2O[C@H]1CN(C)C(=O)CCN1CCCCC1", "outcome": "inactive"}, {"compound": "C[C@@H]1CN([C@@H](C)CO)C(=O)c2cc(C#Cc3ccccc3)cnc2O[C@H]1CN(C)C(=O)CN(C)C", "outcome": "inactive"}, {"compound": "COCC(=O)Nc1ccc2c(c1)OC[C@H](C)N(Cc1ccncc1)C[C@H](C)[C@@H](OC)CN(C)C2=O", "outcome": "inactive"}, {"compound": "C[C@H](CO)N1C[C@H](C)[C@H](CN(C)C(=O)C2CC2)Oc2cc(C#Cc3ccccc3)ccc2S1(=O)=O", "outcome": "inactive"}, {"compound": "C[C@@H]1CN([C@@H](C)CO)C(=O)c2c(c3ccccc3n2C)-c2ccccc2CO[C@H]1CN(C)Cc1cccc(C(=O)Nc2ccccc2N)c1", "outcome": "inactive"}, {"compound": "CO[C@H]1CN(C)C(=O)c2ccc(NS(=O)(=O)CC(F)(F)F)cc2OC[C@@H](C)N(Cc2nccs2)C[C@H]1C", "outcome": "inactive"}, {"compound": "COc1ccccc1-c1cccc(-c2nc(C(=O)Nc3nccs3)cc3c2[C@H](CCO)N(C(C)=O)C3)c1", "outcome": "inactive"}, {"compound": "C[C@@H]1CN([C@@H](C)CO)C(=O)c2ccccc2-c2ccccc2CO[C@H]1CN(C)C(=O)Nc1cccc(Cl)c1Cl", "outcome": "inactive"}, {"compound": "COc1ccc(CN2C[C@@H](C)[C@H](OC)CN(C)C(=O)c3cc(NC(=O)c4nc5ccccc5s4)ccc3OC[C@H]2C)cc1", "outcome": "inactive"}, {"compound": "CCCN(C)C[C@H]1Oc2ncc(C#Cc3ccccc3OC)cc2C(=O)N([C@H](C)CO)C[C@H]1C", "outcome": "inactive"}, {"compound": "CCCN(C)C[C@H]1Oc2ncc(C#Cc3ccc(F)cc3)cc2C(=O)N([C@@H](C)CO)C[C@H]1C", "outcome": "inactive"}, {"compound": "COc1cccc(NC(=O)N2[C@@H](CO)[C@@H](c3ccccc3)[C@@H]2CNC(C)C)c1", "outcome": "inactive"}, {"compound": "C[C@@H]1CN([C@@H](C)CO)C(=O)c2cccc(NC(=O)Nc3ccccc3)c2O[C@@H]1CN(C)C(=O)Nc1ccccc1", "outcome": "inactive"}, {"compound": "COc1ccc2c3c([nH]c2c1)[C@@H](CO)N(C(=O)Nc1cccc(F)c1)CC31CN(CC2CCOCC2)C1", "outcome": "inactive"}, {"compound": "COc1ccc2c3c([nH]c2c1)[C@H](CO)N(C(=O)Nc1ccc(F)cc1)CC31CCN(Cc2cc(-c3ccccc3)on2)CC1", "outcome": "inactive"}, {"compound": "COc1ccc2c3c([nH]c2c1)[C@H](CO)N(C(=O)Nc1ccc(F)cc1)CC31CCN(C(=O)c2ccccn2)CC1", "outcome": "inactive"}, {"compound": "COc1ccc2c3c([nH]c2c1)[C@H](CO)N(C(=O)Nc1ccc(F)cc1)CC31CCN(S(=O)(=O)c2cccc(F)c2)CC1", "outcome": "inactive"}, {"compound": "O=C(C1CCCCC1)N1[C@H](CO)[C@@H](c2ccccc2)C12CN(Cc1cccc(Cl)c1)C2", "outcome": "inactive"}, {"compound": "CN(C)c1ccc2c(c1)[C@@H]1C[C@@H](CC(=O)NCc3cc(F)ccc3F)O[C@@H](CO)[C@@H]1O2", "outcome": "inactive"}, {"compound": "CC(C)(C)[S@](=O)N1Cc2cc(C(=O)N[C@@H]3CCN(Cc4ccccc4)C3)nc(-c3cccc(-c4cccnc4)c3)c2[C@@H]1CCO", "outcome": "inactive"}, {"compound": "C/C=C/c1ccc2c(c1)[C@@H]1[C@@H](CCN1C(=O)C1CCCC1)[C@H](CO)N2", "outcome": "inactive"}, {"compound": "O=C(C1CCCC1)N1CC2(C1)[C@@H](c1ccccc1)[C@H](CO)N2Cc1ccc(Cl)cc1", "outcome": "inactive"}, {"compound": "CO[C@H]1CN(C)C(=O)c2cc(NC(=O)Nc3cccc(Cl)c3)ccc2OC[C@H](C)NC[C@H]1C", "outcome": "inactive"}, {"compound": "CO[C@@H]1CN(C)C(=O)c2cc(NC(=O)Nc3cccc(Cl)c3)ccc2OC[C@H](C)NC[C@H]1C", "outcome": "inactive"}, {"compound": "CO[C@@H]1CN(C)C(=O)c2cc(NC(=O)Nc3ccc(C(F)(F)F)cc3)ccc2OC[C@H](C)NC[C@H]1C", "outcome": "inactive"}, {"compound": "CO[C@@H]1CN(C)C(=O)c2cc(NC(=O)Nc3ccc(C(F)(F)F)cc3)ccc2OC[C@H](C)NC[C@@H]1C", "outcome": "inactive"}, {"compound": "CO[C@H]1CN(C)C(=O)c2cc(NC(=O)Nc3ccc(C(F)(F)F)cc3)ccc2OC[C@H](C)NC[C@H]1C", "outcome": "inactive"}, {"compound": "CO[C@@H]1CN(C)C(=O)c2cc(NC(=O)Nc3ccc(C(F)(F)F)cc3)ccc2OC[C@@H](C)NC[C@@H]1C", "outcome": "inactive"}, {"compound": "CO[C@@H]1CN(C)C(=O)c2cc(NC(=O)Nc3cccc(Cl)c3)ccc2OC[C@@H](C)NC[C@@H]1C", "outcome": "inactive"}, {"compound": "Cc1ccccc1S(=O)(=O)N1[C@H](CO)[C@@H](c2ccc(C#CC3CC3)cc2)[C@@H]1C#N", "outcome": "inactive"}, {"compound": "CCCNC(=O)N1[C@H](C#N)[C@H](c2ccc(-c3ccccc3F)cc2)[C@@H]1CO", "outcome": "inactive"}, {"compound": "COc1ccc(C#Cc2cnc3c(c2)C(=O)N([C@H](C)CO)C[C@H](C)[C@H](CN(C)S(=O)(=O)c2cccc(F)c2)O3)cc1OC", "outcome": "inactive"}, {"compound": "COc1ccc(CN2CC3(CCN(C(=O)c4ccccc4)CC3)c3c([nH]c4cc(OC)ccc34)[C@@H]2CO)cc1", "outcome": "inactive"}, {"compound": "O=C(c1ccc(F)cc1)N1CC(=O)N2[C@H](CO)[C@H](c3ccc(-c4cccnc4)cc3)[C@H]2C1", "outcome": "inactive"}, {"compound": "O=C(C1CCOCC1)N1[C@H](CO)[C@@H](c2ccccc2)C12CN(Cc1cccc(Cl)c1)C2", "outcome": "inactive"}, {"compound": "COc1ccc(-c2ccc([C@@H]3[C@H]4CN(C(=O)NC(C)C)CC(=O)N4[C@H]3CO)cc2)cc1", "outcome": "inactive"}, {"compound": "COc1ccc2c3c(n(C)c2c1)[C@H](CO)N(C(=O)Nc1ccc(F)cc1)CC31CCN(S(=O)(=O)c2cccc(F)c2)CC1", "outcome": "inactive"}, {"compound": "CN1c2ccc(-c3cccc(C#N)c3)cc2[C@H]2[C@H](CCN2S(=O)(=O)c2ccccc2F)[C@H]1CO", "outcome": "inactive"}, {"compound": "CCCN(C)C[C@@H]1Oc2cc(C#Cc3cccnc3)ccc2S(=O)(=O)N([C@H](C)CO)C[C@@H]1C", "outcome": "inactive"}]}]}
